# Measurements: PubChem BioAssay (Tox21)
# The source made the active and inactive calls. Entries that show only a call come without a potency. Calls come from the whole dose curve.
# Target: Thyrotropin-releasing hormone receptor (Homo sapiens) (UniProt P34981)
# Assay: qHTS assay to identify small molecule agonists of the thyrotropin-releasing hormone receptor (TRHR) signaling pathway (AID 1346891);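 note: HEK293 cells expressing TRHR with calcium dye readout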
# Conditions: TRHR-HEK293 calcium fluorescence, agonist mode; series mostly up to 57.6 µM
# Excerpt: National Center for Advancing Translational Sciences [NCATS] NIH Chemical Genomics Center [NCGC] U.S. Environmental Protection Agency [EPA] National Institutes of Environmental Health Sciences [NIEHS] National Toxicology Program [NTP] Assay overview: Thyrotropin-releasing hormone (TRH) receptor (TRHR) is a G-protein-coupled receptor which binds the tripeptide thyrotropin releasing hormone. TRHR is found in the brain and, when bound by TRH, acts (through phospholipase C) to increase intracellular inositol trisphosphate. It plays a crucial role in the anterior pituitary where it controls the synthesis and secretion of thyroid stimulating hormone and prolactin. The TRHR-Hek293 assay is a cell-based assay, and it has the potential to screen G protein-coupled receptors. A compound/drug can either activate (agonist) or suppress (antagonist) GPCRs that can be monitored by levels of intracellular calcium. Using this assay, the Tox21 10K compound library was screened to identify potential TRHR agonists.
# Assay Protocol Summary: The TRHR-Hek293 cells were dispensed at 1500cells/4uL/well in 1536-well black-clear bottom plates using a Multidrop dispenser. After the assay plates were incubated at a 37 C/5% CO2 incubator for 18 hours, 4 uL of Dye-Loading Solution was added to each well. The plates were incubated at 37 C for 2 hours. For agonist mode, 23 nL of compounds dissolved in DMSO, positive controls or DMSO only was transferred to the assay plate by a pin tool. The fluorescence intensity in the plates was measured using FDSS 7000EX kinetic plate reader for 3 min at 1 sec intervals. Each test compound was measured at 15 concentrations and in triplicates.
# Thyrotropin-releasing hormone receptor (Homo sapiens), sequence (P34981 whole entry, looked up): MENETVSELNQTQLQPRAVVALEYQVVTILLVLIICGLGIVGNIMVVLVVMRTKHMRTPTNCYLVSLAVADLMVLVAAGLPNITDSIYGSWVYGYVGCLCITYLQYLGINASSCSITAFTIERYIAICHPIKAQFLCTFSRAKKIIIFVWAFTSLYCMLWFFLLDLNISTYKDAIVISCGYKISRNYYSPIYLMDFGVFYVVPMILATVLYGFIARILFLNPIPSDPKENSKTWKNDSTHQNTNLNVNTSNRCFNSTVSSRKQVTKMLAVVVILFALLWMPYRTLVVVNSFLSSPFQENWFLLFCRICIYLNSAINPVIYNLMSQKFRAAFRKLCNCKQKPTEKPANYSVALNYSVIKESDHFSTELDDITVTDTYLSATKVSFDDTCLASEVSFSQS
Compound,Potency,activation
CCCCc1nc2cccnc2n1Cc1ccc(-c2ccccc2-c2nnn[nH]2)cc1,inactive,
Nc1ccc(S(=O)(=O)Nc2ccccc2)cc1,inactive,
O=C(c1ccc(F)cc1)C1CCN(CCn2c(=S)[nH]c3ccccc3c2=O)CC1,inactive,
CO[C@@H]1[C@H](OC(=O)/C=C/C=C/C=C/C=C/C(=O)O)CC[C@]2(CO2)[C@H]1[C@@]1(C)O[C@@H]1CC=C(C)C,inactive,
CCCCC(CC)COC(=O)COc1ccc(Cl)cc1Cl (stereo not given),inactive,
OCCNCc1ccccc1,inactive,
O=C(O)C1(C(=O)O)CCC1.[NH2-].[NH2-].[Pt+2],inactive,
CC1=CCCC(C)(C)C12CCC(C)O2 (stereo not given),inactive,
O=C1CCC(=O)O1,inactive,
CN1C[C@H]2c3ccccc3Oc3ccc(Cl)cc3[C@@H]2C1,inactive,
CC(=O)c1ccc2c(c1)N(CCCN(C)C)c1ccccc1S2,inactive,
Nc1c(CC(=O)O)cccc1C(=O)c1ccc(Br)cc1,inactive,
NC(=O)C(c1ccccc1)(c1ccccc1)[C@@H]1CCN(CCc2ccc3c(c2)CCO3)C1,inactive,
COc1ccc(S(=O)(=O)N2C(=O)[C@@](c3ccccc3OC)(N3C[C@H](O)C[C@H]3C(=O)N(C)C)c3cc(Cl)ccc32)c(OC)c1,inactive,
Nc1cccc([N+](=O)[O-])c1,inactive,
NC(N)=NCCC[C@H](N)C(=O)O,,0.134% [at 5.23 µM] (inactive)
Cc1[nH]c(C)c(Cl)c(=O)c1Cl,,-1.18% [at 11.8 µM] (inactive)
COc1ccc(C(=O)c2ccc(OC)cc2O)c(O)c1,inactive,
O=S(=O)(Oc1ccc(Cl)cc1)c1ccccc1,inactive,
CC(=O)OC[C@H]1O[C@@H](n2ncc(=O)[nH]c2=O)[C@H](OC(C)=O)[C@@H]1OC(C)=O,inactive,

Compound,Potency,activation
CN1CCN(C(c2ccccc2)c2ccccc2)CC1,inactive,
CCCCCCCCCCCc1ccccc1,inactive,
COc1cc(Cl)c(OC)cc1N,inactive,
CCN(CC)CCOC(=O)C(Cc1cccc2ccccc12)CC1CCCO1 (stereo not given),inactive,
COc1ccc(-c2nc3ccc(C4=NNC(=O)CC4C)cc3[nH]2)cc1 (stereo not given),inactive,
CCCCCCCCCOS(=O)(=O)O,inactive,
CCCCCCCCO[C@@H]1O[C@H](CO)[C@@H](O)[C@H](O)[C@H]1O,inactive,
O=C(OCCc1ccccc1)c1ccccc1,inactive,
Clc1ccc(Cn2c(CN3CCCC3)nc3ccccc32)cc1,inactive,
CN(C)c1ccc(C(c2ccccc2)c2ccc(N(C)C)cc2)cc1,inactive,
C=C(C)C(=O)OCCOCC,inactive,
O=C(Cl)c1cc(C(=O)Cl)cc(C(=O)Cl)c1,inactive,
CC(C)OC(=O)C(C)N(C(=O)c1ccccc1)c1ccc(F)c(Cl)c1 (stereo not given),inactive,
Nc1ccccc1S(=O)(=O)c1ccccc1,inactive,
CC(C)CC(=O)C1C(=O)c2ccccc2C1=O,inactive,
O=C(Nc1ccc(S(=O)(=O)N2CCOCC2)cc1)c1cc(Cl)ccc1NS(=O)(=O)c1ccc(Cl)s1,inactive,
COc1ccc(C)cc1[N+](=O)[O-],inactive,
Cc1oc2c(NC(=O)c3c(Cl)cccc3Cl)cccc2c1C(C)(C)O,inactive,
O=CC1CC=CCC1 (stereo not given),inactive,
c1cc(CCCc2ccncc2)ccn1,inactive,
